# According to PubChem BioAssay (Tox21):
# Unmarked numbers belong to inactive results. Records with an inconclusive call do not appear. A call without a number means that no potency is given here. Activity calls are given as the source filed them. Calls come from the whole dose curve; as a rule, active = well fitted curve in the direction sought with a large enough effect in the repeat runs; inconclusive = weak or mixed curves; inactive = no such curve, though single readings can be large; an effect the other way counts as inactive or inconclusive.
# Columns and labels:
# [1] = qHTS RealTime-Glo MT Cell Viability Assay in HepG2 cells - 8 hour (AID 1224873); conditions: RealTime-Glo luminescence; series mostly up to 76.8 µM; note: nearly all actives have a fitted effect of over 55% in size
# Procedure, shortened: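 HepG2 cells mixed with RealTime-Glo MT reagents (NanoLuc plus cell-permeant prosubstrate) were seeded at 600 cells/well, incubated 5 h at 37 C/5% CO2, then pinned with compounds in DMSO; nonlytic luminescence tracked viability during 40 h treatment.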
# [2] = A CellTox Green Cytotoxicity Assay to monitor cytotoxicity in HEK293 cells - 24 hour (AID 1224875); conditions: CellTox Green fluorescence; series mostly up to 76.8 µM; note: nearly all actives have a fitted effect of over 45% in size
# Procedure, shortened: (§1)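 Real-time, in one plate: 600 HEK293 cells/well with dead-cell DNA dye, pinned compound after 5 h, 37 C incubation over 40 h; viable cells give no appreciable fluorescence.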
# [3] = A CellTox Green Cytotoxicity Assay to monitor cytotoxicity in HepG2 cells - 16 hour (AID 1224876); conditions: CellTox Green fluorescence; series mostly up to 76.8 µM; note: nearly all actives have a fitted effect of over 45% in size
# Procedure, shortened: (§2)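 Cytotoxicity was tracked as dead-cell DNA fluorescence in HepG2 cells treated with test compounds at 37 C; each time-point value comes from one kinetic series spanning 0, 8, 16, 24, 32 and 40 h.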
# [4] = qHTS RealTime-Glo MT Cell Viability Assay in HepG2 cells - 32 hour (AID 1224877); conditions: RealTime-Glo luminescence; series mostly up to 76.8 µM; note: nearly all actives have a fitted effect of over 55% in size
# Procedure, shortened: (§3)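 Tox21 10K library screened in qHTS format on HepG2 cells carrying RealTime-Glo reagents. Compounds were added after a 5 h preincubation, and the luminescent signal from continuous culture was measured repeatedly during 40 h treatment.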
# [5] = A CellTox Green Cytotoxicity Assay to monitor cytotoxicity in HepG2 cells - 24 hour (AID 1224878); conditions: CellTox Green fluorescence; series mostly up to 76.8 µM; note: nearly all actives have a fitted effect of over 45% in size
# Procedure, shortened: as §2
# [6] = A CellTox Green Cytotoxicity Assay to monitor cytotoxicity in HepG2 cells - 40 hour (AID 1224879); conditions: CellTox Green fluorescence; series mostly up to 76.8 µM; note: nearly all actives have a fitted effect of over 40% in size
# Procedure, shortened: as §2
# [7] = qHTS RealTime-Glo MT Cell Viability Assay in HEK293 cells - 0 hour (AID 1224880); conditions: RealTime-Glo luminescence; series mostly up to 76.8 µM; note: top concentration of the series differs between compounds; nearly all actives have a fitted effect of over 45% in size
# Procedure, shortened: (§4)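 Kinetic, non-lysing viability readout. Seed HEK293 (600/well) with reagent, incubate 5 h at 37 C/5% CO2, pin 23 nL compound in DMSO, incubate at 37 C, read luminescence at 0, 8, 16, 24, 32, 40 h.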
# [8] = A CellTox Green Cytotoxicity Assay to monitor cytotoxicity in HEK293 cells - 32 hour (AID 1224881); conditions: CellTox Green fluorescence; series mostly up to 76.8 µM; note: nearly all actives have a fitted effect of over 40% in size
# Procedure, shortened: as §1
# [9] = A CellTox Green Cytotoxicity Assay to monitor cytotoxicity in HepG2 cells - 0 hour (AID 1224882); conditions: CellTox Green fluorescence; series mostly up to 76.8 µM; note: nearly all actives have a fitted effect of over 35% in size
# Procedure, shortened: as §2
# [10] = A CellTox Green Cytotoxicity Assay to monitor cytotoxicity in HepG2 cells - 32 hour (AID 1224883); conditions: CellTox Green fluorescence; series mostly up to 76.8 µM; note: nearly all actives have a fitted effect of over 50% in size
# Procedure, shortened: as §2
# [11] = A CellTox Green Cytotoxicity Assay to monitor cytotoxicity in HEK293 cells - 8 hour (AID 1224884); conditions: CellTox Green fluorescence; series mostly up to 76.8 µM; note: nearly all actives have a fitted effect of over 35% in size
# Procedure, shortened: as §1
# [12] = qHTS RealTime-Glo MT Cell Viability Assay in HepG2 cells - 16 hour (AID 1224885); conditions: RealTime-Glo luminescence; series mostly up to 76.8 µM; note: nearly all actives have a fitted effect of over 50% in size
# Procedure, shortened: as §3
# [13] = qHTS RealTime-Glo MT Cell Viability Assay in HEK293 cells - 8 hour (AID 1224887); conditions: RealTime-Glo luminescence; series mostly up to 76.8 µM; note: nearly all actives have a fitted effect of over 50% in size; note: potency is the fitted concentration of half-maximal effect; for activity change, negative = cytotoxicity: top concentration of the series differs between compounds
# Procedure, shortened: as §4
# [14] = A CellTox Green Cytotoxicity Assay to monitor cytotoxicity in HEK293 cells - 16 hour (AID 1224888); conditions: CellTox Green fluorescence; series mostly up to 76.8 µM; note: nearly all actives have a fitted effect of over 35% in size
# Procedure, shortened: as §1
# [15] = qHTS RealTime-Glo MT Cell Viability Assay in HepG2 cells - 0 hour (AID 1224889); conditions: RealTime-Glo luminescence; series mostly up to 76.8 µM; note: nearly all actives have a fitted effect of over 50% in size
# Procedure, shortened: as §3
# [16] = A CellTox Green Cytotoxicity Assay to monitor cytotoxicity in HepG2 cells - 8 hour (AID 1224890); conditions: CellTox Green fluorescence; series mostly up to 76.8 µM; note: nearly all actives have a fitted effect of over 45% in size
# Procedure, shortened: as §2
# [17] = qHTS assay to identify small molecule antagonists of the estrogen receptor alpha (ER-alpha) signaling pathway using the BG1 cell line in the presence of 0.1 nM 17-beta-estradiol - cell viability counter screen (AID 1259241); conditions: VM7Luc4E2 (BG1) viability, CellTiter-Fluor protease, 22 h, 0.1 nM estradiol agonist added; series mostly up to 92.4 µM; note: nearly all actives have a fitted effect of over 40% in size
# Procedure, shortened: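 Cytotoxicity counter-screen: live-cell protease activity measured by fluorescence (30 min reagent step) in the same wells. Cells were VM7Luc4E2 with endogenous ER-alpha and ERE-driven luciferase, treated 22 hr at 37C alongside 0.1 nM 17beta-estradiol final.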
# [18] = qHTS RealTime-Glo MT Cell Viability Assay in HEK293 cells - 24 hour (AID 1224886); conditions: RealTime-Glo luminescence; series mostly up to 76.8 µM
# Procedure, shortened: (§5)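 Luminescence generated by NanoLuc from substrate produced by living HEK293 cells served as the viability signal. Each value reflects the reading at its stated time point during continuous 40 h compound exposure at 37 C.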
# [19] = qHTS RealTime-Glo MT Cell Viability Assay in HEK293 cells - 40 hour (AID 1224874); conditions: RealTime-Glo luminescence; max response: active compounds read low; note: nearly all actives have a fitted effect of over 50% in size
# Procedure, shortened: as §4
# [20] = qHTS RealTime-Glo MT Cell Viability Assay in HEK293 cells - 16 hour (AID 1224872); conditions: RealTime-Glo luminescence; series mostly up to 76.8 µM
# Procedure, shortened: as §5
smiles,measurement,setting,value
CC(C)(C)c1cc(O)ccc1O,outcome,[1],inactive
same,Potency,[2],inactive
same,Potency,[3],inactive
same,Potency,[4],inactive
same,Potency,[5],inactive
same,Potency,[6],inactive
same,outcome,[7],inactive
same,Potency,[8],inactive
same,outcome,[9],inactive
same,Potency,[10],inactive
same,Potency,[11],inactive
same,Potency,[12],inactive
same,Potency,[13],inactive
same,Potency,[14],inactive
same,outcome,[15],inactive
same,Potency,[16],inactive
same,outcome,[17],inactive
CCOC(=O)C(Cl)Cc1cc(-n2nc(C)n(C(F)F)c2=O)c(F)cc1Cl (stereo unspecified),Potency,[2],inactive
same,Potency,[3],inactive
same,Potency,[4],inactive
same,Potency,[5],inactive
same,Potency,[6],inactive
same,outcome,[7],inactive
same,Potency,[8],inactive
same,outcome,[9],inactive
same,Potency,[10],inactive
same,Potency,[11],inactive
same,Potency,[18],inactive
same,Potency,[13],49 µM (active)
same,Potency,[14],inactive
same,outcome,[15],inactive
same,Potency,[16],inactive
same,outcome,[17],inactive
Oc1ccc(Cc2ccc(O)cc2)cc1,outcome,[1],inactive
same,Potency,[2],inactive
same,Potency,[3],inactive
same,Potency,[4],inactive
same,Potency,[5],inactive
same,Potency,[6],inactive
same,outcome,[7],inactive
same,Potency,[8],inactive
same,outcome,[9],inactive
same,Potency,[10],inactive
same,Potency,[11],inactive
same,Potency,[12],inactive
same,Potency,[14],inactive
same,outcome,[15],inactive
same,Potency,[16],inactive
CCC(=O)c1ccc(Cl)cc1,outcome,[1],inactive
same,Potency,[2],inactive
same,Potency,[3],inactive
same,Potency,[6],inactive
same,Potency,[8],inactive
same,outcome,[9],inactive
same,Potency,[10],inactive
same,Potency,[11],inactive
same,Potency,[12],inactive
same,Potency,[18],inactive
same,Potency,[14],inactive
same,outcome,[15],inactive
same,Potency,[16],inactive
same,outcome,[17],inactive
Brc1c(Br)c(Br)c(Br)c(Br)c1Br,"viability change, negative = cytotoxic",[1],-1.77% [at 6.97 µM]
same,max response,[19],23.1%
same,activity change,[2],"5.24% [at 6.97 µM, active compounds read high]"
same,cytotoxicity increase,[3],-7.6% [at 6.97 µM]
same,"activity change, negative = cytotoxic",[4],-8.23% [at 6.97 µM]
same,cytotoxicity increase,[6],-0.0521% [at 6.97 µM]
same,"activity change, negative = cytotoxicity",[7],0% [at 6.97 µM]
same,cytotoxicity increase,[8],4.45% [at 6.97 µM]
same,cytotoxicity,[9],0.332% [at 6.97 µM]
same,cytotoxicity increase,[10],0.204% [at 6.97 µM]
same,cytotoxicity increase,[11],12.9% [at 6.97 µM]
same,"activity change, negative = cytotoxic",[12],-8.35% [at 6.97 µM]
same,activity change,[14],"4.52% [at 6.97 µM, active compounds read high]"
same,"activity change, negative = cytotoxicity",[15],0.505% [at 6.97 µM]
same,cytotoxicity increase,[16],-4.76% [at 6.97 µM]
same,"activity change, negative = cytotoxicity",[17],-4.2% [at 8.39 µM]
CC(C)N(Cc1ccccc1)C(=O)C(C)(C)C,Potency,[20],inactive
same,outcome,[1],inactive
same,Potency,[2],inactive
same,Potency,[3],inactive
same,Potency,[4],inactive
same,outcome,[7],inactive
same,Potency,[8],inactive
same,outcome,[9],inactive
same,Potency,[11],inactive
same,Potency,[18],inactive
same,Potency,[13],inactive
same,Potency,[14],inactive
same,outcome,[15],inactive
same,Potency,[16],inactive
same,outcome,[17],inactive
O=[N+]([O-])CCO,Potency,[20],inactive
same,outcome,[1],inactive
same,Potency,[2],inactive
same,outcome,[7],inactive
same,Potency,[8],inactive
same,Potency,[11],inactive
same,Potency,[12],inactive
same,Potency,[18],inactive
same,Potency,[14],inactive
same,outcome,[15],inactive
same,Potency,[16],inactive
same,outcome,[17],inactive
CON(C)C(=O)Nc1ccc(Br)c(Cl)c1,outcome,[1],inactive
same,Potency,[2],inactive
same,Potency,[3],inactive
same,Potency,[4],inactive
same,Potency,[5],inactive
same,Potency,[6],inactive
same,outcome,[7],inactive
same,Potency,[8],inactive
same,outcome,[9],inactive
same,Potency,[10],inactive
same,Potency,[11],inactive
same,Potency,[12],inactive
same,Potency,[13],inactive
same,Potency,[14],inactive
same,outcome,[15],inactive
same,Potency,[16],inactive
BrCCc1ccccc1,Potency,[20],inactive
same,outcome,[1],inactive
same,Potency,[2],inactive
same,Potency,[3],inactive
same,Potency,[5],inactive
same,Potency,[6],inactive
same,outcome,[7],inactive
same,Potency,[8],inactive
same,outcome,[9],inactive
same,Potency,[10],inactive
same,Potency,[11],inactive
same,Potency,[18],inactive
same,Potency,[14],inactive
same,outcome,[15],inactive
same,Potency,[16],inactive
same,outcome,[17],inactive
CC(C)[N+](C)(CCC(C(N)=O)(c1ccccc1)c1ccccc1)C(C)C,Potency,[20],inactive
same,outcome,[1],inactive
same,Potency,[2],inactive
same,Potency,[3],inactive
same,Potency,[5],inactive
same,Potency,[6],inactive
same,outcome,[7],inactive
same,Potency,[8],inactive
same,outcome,[9],inactive
same,Potency,[10],inactive
same,Potency,[11],inactive
same,Potency,[12],inactive
same,Potency,[18],inactive
same,Potency,[13],inactive
same,Potency,[14],inactive
same,outcome,[15],inactive
same,Potency,[16],inactive
same,outcome,[17],inactive
Clc1nc(Cl)nc(Nc2ccccc2Cl)n1,Potency,[20],inactive
same,outcome,[1],inactive
same,Potency,[2],inactive
same,Potency,[3],inactive
same,Potency,[4],inactive
same,Potency,[6],inactive
same,outcome,[7],inactive
same,Potency,[8],inactive
same,outcome,[9],inactive
same,Potency,[10],inactive
same,Potency,[11],inactive
same,Potency,[12],inactive
same,Potency,[18],inactive
same,Potency,[14],inactive
same,outcome,[15],inactive
same,Potency,[16],inactive
same,outcome,[17],inactive
C=C(C)[C@H]1CN[C@H](C(=O)O)[C@H]1CC(=O)O,Potency,[20],inactive
same,outcome,[1],inactive
same,Potency,[2],inactive
same,Potency,[3],inactive
same,Potency,[6],inactive
same,outcome,[7],inactive
same,Potency,[8],inactive
same,Potency,[10],inactive
same,Potency,[11],inactive
same,Potency,[12],inactive
same,Potency,[13],inactive
same,Potency,[14],inactive
same,outcome,[15],inactive
same,Potency,[16],inactive
same,outcome,[17],inactive
CCOC(=O)Nc1cccc(OC(=O)Nc2ccccc2)c1,Potency,[20],inactive
same,outcome,[1],inactive
same,Potency,[2],inactive
same,Potency,[3],inactive
same,outcome,[7],inactive
same,Potency,[8],inactive
same,outcome,[9],inactive
same,Potency,[11],inactive
same,Potency,[12],inactive
same,Potency,[18],inactive
same,Potency,[13],inactive
same,Potency,[14],inactive
same,outcome,[15],inactive
same,Potency,[16],inactive
same,outcome,[17],inactive
O=c1[nH]oc2c1CCNC2,Potency,[20],inactive
same,outcome,[1],inactive
same,Potency,[2],inactive
same,Potency,[4],inactive
same,outcome,[7],inactive
same,Potency,[8],inactive
same,outcome,[9],inactive
same,Potency,[11],inactive
same,Potency,[12],inactive
same,Potency,[18],inactive
same,Potency,[14],inactive
same,outcome,[15],inactive
same,Potency,[16],inactive
same,outcome,[17],inactive
C=CC1(C)OC(=O)N(c2cc(Cl)cc(Cl)c2)C1=O (stereo unspecified),Potency,[20],inactive
same,outcome,[1],inactive
same,Potency,[2],inactive
same,Potency,[3],inactive
same,Potency,[4],inactive
same,Potency,[6],inactive
same,outcome,[7],inactive
same,Potency,[8],inactive
same,Potency,[10],inactive
same,Potency,[11],inactive
same,Potency,[12],inactive
same,Potency,[18],inactive
same,Potency,[13],inactive
same,Potency,[14],inactive
same,outcome,[15],inactive
same,Potency,[16],inactive
same,outcome,[17],inactive
CCC(C)(C#N)N=NC(C)(C#N)CC (stereo unspecified),Potency,[20],inactive
same,outcome,[1],inactive
same,Potency,[2],inactive
same,Potency,[3],inactive
same,Potency,[4],inactive
same,Potency,[6],inactive
same,outcome,[7],inactive
same,Potency,[8],inactive
same,outcome,[9],inactive
same,Potency,[10],inactive
same,Potency,[11],inactive
same,Potency,[12],inactive
same,Potency,[18],inactive
same,Potency,[13],inactive
same,Potency,[14],inactive
same,outcome,[15],inactive
same,Potency,[16],inactive
same,outcome,[17],inactive
